Test results taken from PubChem BioAssay AID1159580 (chemical genetic matrix, 2015).
In all, about 5,500 compounds went through this assay and about 2,000 (36%) were called active. About 18% were inconclusive and are not listed. Rule as the data show it: active = normalized growth mostly below about 0.91 (no sharp cut-off); inconclusive = no clear call, values can overlap the other calls; inactive = mostly above about 0.92. The list shows a part of the results.

Test: chemical genetic growth profiling, strain panel (AID 1159580);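 also: tested at 20 µM; growth read once vehicle control cultures reached saturation at 30 °C; 1 = growth at the plate median or of vehicle wells; lower values mean less growth of the strain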
Conditions: growth OD

Measured: normalized growth

CC1=CC(=O)C2=C(C)CC(O)C3C(C)C(=O)OC3C12 (stereo not drawn)
inactive: S. cerevisiae deletion strains, locus YBR021W, strain FUR4, stronger effect = lower value 1.01 | S. cerevisiae deletion strains, locus YBR229C, strain ROT2, stronger effect = lower value 1 | S. cerevisiae deletion strains, locus YCL029C, strain bik1, stronger effect = lower value 1.02 | S. cerevisiae deletion strains, locus YDL035C, strain GPR1, stronger effect = lower value 1.03 | S. cerevisiae deletion strains, locus YDL074C, strain BRE1, stronger effect = lower value 1.06 | S. cerevisiae deletion strains, locus YDL101C, strain DUN1, stronger effect = lower value 1.01 | S. cerevisiae deletion strains, locus YDL185W, strain tfp1, stronger effect = lower value 1.02 | S. cerevisiae deletion strains, locus YDL192W, strain arf1, stronger effect = lower value 1.01 | S. cerevisiae deletion strains, locus YDR101C, strain arx1, stronger effect = lower value 1.06 | S. cerevisiae deletion strains, locus YDR162C, strain NBP2, stronger effect = lower value 0.989 | S. cerevisiae deletion strains, locus YDR318W, strain mcm21, stronger effect = lower value 0.994 | S. cerevisiae deletion strains, locus YDR388W, stronger effect = lower value 1.02 | S. cerevisiae deletion strains, locus YDR502C, strain sam2, stronger effect = lower value 1.04 | S. cerevisiae deletion strains, locus YEL061C, strain CIN8, stronger effect = lower value 1 | S. cerevisiae deletion strains, locus YER110C, stronger effect = lower value 1.02 | S. cerevisiae deletion strains, locus YER155C, strain BEM2, stronger effect = lower value 1 | S. cerevisiae deletion strains, locus YER167W, strain BCK2, stronger effect = lower value 1 | S. cerevisiae deletion strains, locus YGL078C, strain dbp3, stronger effect = lower value 1.03 | S. cerevisiae deletion strains, locus YGL086W, strain mad1, stronger effect = lower value 1.04 | S. cerevisiae deletion strains, locus YGL248W, strain PDE1, stronger effect = lower value 0.997 | S. cerevisiae deletion strains, locus YGR135W, strain pre9, stronger effect = lower value 1.02 | S. cerevisiae deletion strains, locus YGR229C, strain SMI1, stronger effect = lower value 1.01 | S. cerevisiae deletion strains, locus YGR252W, strain gcn5, stronger effect = lower value 0.969 | S. cerevisiae deletion strains, locus YHR030C, strain SLT2, stronger effect = lower value 0.999 | S. cerevisiae deletion strains, locus YHR079C, strain IRE1 (second series), stronger effect = lower value 1.02 | S. cerevisiae deletion strains, locus YHR094C, strain hxt1, stronger effect = lower value 1.01 | S. cerevisiae deletion strains, locus YHR129C, strain ARP1, stronger effect = lower value 1.01 | S. cerevisiae deletion strains, locus YHR200W, strain rpn10, stronger effect = lower value 1.02 | S. cerevisiae deletion strains, locus YIL066C, strain RNR3, stronger effect = lower value 0.993 | S. cerevisiae deletion strains, locus YIL073C, strain SPO22, stronger effect = lower value 1.08 | S. cerevisiae deletion strains, locus YIL125W, strain kgd1, stronger effect = lower value 1.03 | S. cerevisiae deletion strains, locus YIR030C, strain dcg1, stronger effect = lower value 1.01 | S. cerevisiae deletion strains, locus YJL095W, strain BCK1, stronger effect = lower value 0.985 | S. cerevisiae deletion strains, locus YJL134W, strain LCB3, stronger effect = lower value 0.996 | S. cerevisiae deletion strains, locus YJL168C, strain set2, stronger effect = lower value 1.01 | S. cerevisiae deletion strains, locus YJL187C, strain SWE1 (second series), stronger effect = lower value 0.997 | S. cerevisiae deletion strains, locus YJR043C, strain POL32, stronger effect = lower value 1.01 | S. cerevisiae deletion strains, locus YJR075W, strain HOC1, stronger effect = lower value 0.992 | S. cerevisiae deletion strains, locus YKL009W, strain mrt4, stronger effect = lower value 1.01 | S. cerevisiae deletion strains, locus YKL068W, stronger effect = lower value 0.999 | S. cerevisiae deletion strains, locus YKL085W, strain MDH1 (second series), stronger effect = lower value 0.992 | S. cerevisiae deletion strains, locus YKL085W, strain MDH1, stronger effect = lower value 0.992 | S. cerevisiae deletion strains, locus YKL190W, strain CNB1, stronger effect = lower value 1.01 | S. cerevisiae deletion strains, locus YKR001C, strain vps1, stronger effect = lower value 1.05 | S. cerevisiae deletion strains, locus YLR039C, strain RIC1, stronger effect = lower value 1.07 | S. cerevisiae deletion strains, locus YLR058C, strain SHM2, stronger effect = lower value 0.99 | S. cerevisiae deletion strains, locus YLR102C, strain apc9, stronger effect = lower value 1.02 | S. cerevisiae deletion strains, locus YLR262C, strain YPT6, stronger effect = lower value 1.04 | S. cerevisiae deletion strains, locus YLR268W, strain sec22, stronger effect = lower value 1.07 | S. cerevisiae deletion strains, locus YLR330W, strain CHS5, stronger effect = lower value 1.01 | S. cerevisiae deletion strains, locus YLR342W, strain FKS1 (second series), stronger effect = lower value 1.06 | S. cerevisiae deletion strains, locus YLR371W, strain rom2, stronger effect = lower value 1.05 | S. cerevisiae deletion strains, locus YLR418C, strain cdc73, stronger effect = lower value 1.01 | S. cerevisiae deletion strains, locus YML016C, strain PPZ1, stronger effect = lower value 1 | S. cerevisiae deletion strains, locus YML032C, strain rad52, stronger effect = lower value 0.988 | S. cerevisiae deletion strains, locus YML124C, strain tub3, stronger effect = lower value 1.01 | S. cerevisiae deletion strains, locus YMR078C, strain ctf18, stronger effect = lower value 1.03 | S. cerevisiae deletion strains, locus YMR223W, strain ubp8, stronger effect = lower value 0.99 | S. cerevisiae deletion strains, locus YMR307W, strain GAS1, stronger effect = lower value 1.02 | S. cerevisiae deletion strains, locus YNL067W, strain RPL9B, stronger effect = lower value 1 | S. cerevisiae deletion strains, locus YNL153C, strain GIM3, stronger effect = lower value 0.999 | S. cerevisiae deletion strains, locus YNL233W, strain BNI4, stronger effect = lower value 1 | S. cerevisiae deletion strains, locus YNL250W, strain rad50, stronger effect = lower value 1.03 | S. cerevisiae deletion strains, locus YNL271C, strain bni1, stronger effect = lower value 1.02 | S. cerevisiae deletion strains, locus YNL298W, strain CLA4, stronger effect = lower value 1.01 | S. cerevisiae deletion strains, locus YNL307C, strain MCK1, stronger effect = lower value 1.03 | S. cerevisiae deletion strains, locus YNL322C, strain KRE1, stronger effect = lower value 1 | S. cerevisiae deletion strains, locus YNR052C, strain pop2, stronger effect = lower value 1.01 | S. cerevisiae deletion strains, locus YOL006C, strain TOP1, stronger effect = lower value 1.13 | S. cerevisiae deletion strains, locus YOL012C, strain htz1 0.87 | S. cerevisiae deletion strains, locus YOL147C, strain pex11, stronger effect = lower value 1.03 | S. cerevisiae deletion strains, locus YOR061W, strain CKA2, stronger effect = lower value 1.01 | S. cerevisiae deletion strains, locus YOR069W, strain VPS5, stronger effect = lower value 1 | S. cerevisiae deletion strains, locus YOR136W, strain idh2, stronger effect = lower value 1.03 | S. cerevisiae deletion strains, locus YOR144C, strain elg1, stronger effect = lower value 1.01 | S. cerevisiae deletion strains, locus YOR184W, strain ser1, stronger effect = lower value 1.06 | S. cerevisiae deletion strains, locus YOR316C, strain cot1, stronger effect = lower value 1.01 | S. cerevisiae deletion strains, locus YPR119W, strain clb2, stronger effect = lower value 1.02 | S. cerevisiae deletion strains, locus YPR141C, strain kar3, stronger effect = lower value 1 | S. cerevisiae deletion strains, locus YPR163C, strain tif3, stronger effect = lower value 1.01 | S. cerevisiae deletion strains, locus YPR167C, strain met16, stronger effect = lower value 1.03 | S. cerevisiae deletion strains, strain wtn01, stronger effect = lower value 1.08 | S. cerevisiae strains, strain wild type, stronger effect = lower value 0.998
